Measurements as given in PubChem BioAssay AID602291 (National Center for Advancing Translational Sciences (NCATS), 2012).
Calls of active or inactive are those of the source.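 Rule for the calls: active = cells show a rise in impedance after compound treatment, with no numeric cutoff stated; inactive = no rise in impedance seen.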

The compounds below were run against Relaxin receptor 1 (Homo sapiens) (UniProt Q9HBX9) (assay: qHTS Assay for Agonists of the Relaxin Receptor RXFP1: Cell Impedance). Conditions: HEK293-RXFP1 cell impedance, xCELLigence, 500 nM time course; at 0.5 µM; stronger effect = higher value.
Text: The relaxin hormone is involved in the variety of biological functions in normal tissues and diseases. The role of relaxin is well-established in female reproduction and parturition, mammary gland and endometrial development, maintenance of myometrial quiescence during pregnancy. Relaxin signaling through its G protein-coupled receptor (GPCR) RXFP1 results in ECM remodeling through regulation of collagen deposition, cell invasiveness, proliferation and overall tissue homeostasis. […] Recombinant human relaxin (rhRlx) is currently being tested in clinical trials as a protective agent in congestive heart failure, in treating severe preeclampsia, and as an anti-fibrotic agent in systemic sclerosis.
Upon relaxin binding RXFP1 activation leads to the activation of adenylate cyclase (AC) via Gs. cAMP will activate PKA, which phosphorylates many signaling proteins. Thus, detection of cAMP increase is an easy and reliable indication of relaxin receptor activation. To screen for agonists of the relaxin receptor, a HEK293T cell line stably transfected with RXFP1 was used. RXFP1 activation was assayed by changes in cAMP levels as detected with a time-resolved fluorescence energy transfer (TR-FRET) cAMP detection kit.
After the primary screen and rounds of SAR, a probe and analog were identified. It was previously shown that relaxin increases cell impedance in RXFP1 transfected cells. A cell line stably transfected with RXFP1 receptor HEK293-RXFP1 was used for cell impedance assay to confirm relaxin-like properties of the compounds.
NIH Chemical Genomics Center [NCGC]
NIH Molecular Libraries Probe Production Centers Network [MLPCN]
Assay Submitter (PI): Alexander Agoulnik
To equilibrate the plates, 100 microL of test media (DMEM, 1% FBS, 1x Pen/Strep) was added to each well of E Plate 16 (Roche Diagnostics, Indianapolis, IN) and the plate was incubated at room temperature for 30 minutes at which point baseline impedance was measures. Then 20,000 HEK293-RXFP1 cell or HEK293 cells (parental control cell line) were added per well in a volume of 100 microL test media and allowed to sediment at room temperature for 30 minutes. The plate was placed into xCELLigence RTCA DP Instrument in the CO2 incubator overnight to allow the cells to attach. Relaxin (10 ng/mL), vehicle, or compounds 500 nM were added to the wells and the cellular impedance was measured every 10-30 seconds for 1 hour.

Chain of Relaxin receptor 1 (Homo sapiens) (Q9HBX9 whole entry, looked up): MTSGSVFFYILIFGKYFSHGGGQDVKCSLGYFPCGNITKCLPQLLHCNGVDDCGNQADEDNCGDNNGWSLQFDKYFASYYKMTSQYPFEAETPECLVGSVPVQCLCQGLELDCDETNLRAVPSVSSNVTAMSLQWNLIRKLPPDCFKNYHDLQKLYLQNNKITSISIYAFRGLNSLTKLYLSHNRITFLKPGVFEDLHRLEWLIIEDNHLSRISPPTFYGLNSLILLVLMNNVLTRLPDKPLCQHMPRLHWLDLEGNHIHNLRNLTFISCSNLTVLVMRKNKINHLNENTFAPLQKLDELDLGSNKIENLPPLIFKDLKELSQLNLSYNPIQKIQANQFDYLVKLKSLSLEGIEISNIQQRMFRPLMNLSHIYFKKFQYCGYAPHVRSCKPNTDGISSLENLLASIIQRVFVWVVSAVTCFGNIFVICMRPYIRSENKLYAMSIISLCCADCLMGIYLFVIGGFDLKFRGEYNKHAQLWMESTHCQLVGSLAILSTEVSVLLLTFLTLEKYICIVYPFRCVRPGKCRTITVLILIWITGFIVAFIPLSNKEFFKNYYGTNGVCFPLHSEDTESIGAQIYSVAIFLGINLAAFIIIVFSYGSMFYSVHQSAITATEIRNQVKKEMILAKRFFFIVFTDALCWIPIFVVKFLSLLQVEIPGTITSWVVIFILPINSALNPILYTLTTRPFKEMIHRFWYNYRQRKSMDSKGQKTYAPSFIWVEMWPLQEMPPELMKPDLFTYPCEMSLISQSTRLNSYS

Impedance increase (% of relaxin), active:
CCCCOc1ccccc1C(=O)Nc1ccccc1C(=O)Nc1cccc(S(=O)(=O)C(F)(F)F)c1 39.5%, CC(C)Oc1ccccc1C(=O)Nc1ccccc1C(=O)Nc1cccc(S(=O)(=O)C(F)(F)F)c1 46.7%, CCOc1ccccc1C(=O)Nc1ccccc1C(=O)Nc1cccc(C(F)(F)F)c1 67%, CCOc1ccccc1C(=O)Nc1ccccc1C(=O)Nc1cccc(S(=O)(=O)C(F)(F)F)c1 31.2%
